Source: PubChem
Hits are enriched below; roughly 0.97% of the tested compounds scored in any of these assays.
TcdB GH inh – blocks C. difficile toxin B glycohydrolase activity; P18177; TcdB glycohydrolase enzymatic assay, plate reader; inhibition, % at 9.99 µM; hit rate 0.24% among 350,000; AID 652162; in the data active means inhibition above about 10%
RecA intein inh – Mtb RecA intein splicing inhibition | cell-free RecA intein splicing, fluorescence | P9WHJ3 | hit rate 0.75% among 290,000 | inhibition, % (no concentration beside the values); in the data active means inhibition above about 30%; inconclusive means no clear call, values can overlap the other calls;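 further: 0% = vehicle wells and 100% = reference inhibitor control wells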
Rv3671c inh – inhibits the M. tuberculosis serine protease Rv3671c | inhibition, % at 5.96 µM | hit rate 0.048% among 320,000; in the data active means inhibition above about 38%;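 further: extracellular domain of Rv3671c used as enzyme; 0% = enzyme with DMSO and 100% = no enzyme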
Mtb bLac sens – beta-lactam sensitization of Mtb H37Rv. M. tuberculosis H37Rv growth with meropenem, percent inhibition. inhibition, % at 25 µM. AID 434955. hit rate 0.27% among 330,000;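 further: growth measured after seven days incubation then overnight dye step; 0% = bacteria only wells and 100% = bacteria with antibiotic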
MazF activator – MazEF (E. coli) toxin RNase activation. hit rate 0.32% among 350,000. P0AE70. AID 504720. FAM/BHQ RNA-DNA oligo cleavage fluorescence, 5 h. activation, % at 20 µM; in the data active means activation above about 50%
Mtb UGM inh – inhibitors of M. tuberculosis UDP-galactopyranose mutase; inhibition, % at 10 µM; AID 504406; purified UGM, fluorescence polarization probe displacement; hit rate 0.06% among 320,000; P9WIQ1; in the data active means inhibition above about 10%, passing the limit was not always enough; inconclusive means no clear call, values can overlap the other calls
GFP chromo cs – counter-screen GFP chromophore formation inhibition. AID 434968. hit rate 83% among 2,100. EC50, µM. shares compounds with RecA intein inh. cell-free GFP chromophore formation, fluorescence
The depositor's hits bear a star; u = inconclusive; x = no result shown. Unless noted, how the calls were made is not given here.

SMILES	TcdB GH inh	RecA intein inh	Rv3671c inh	Mtb bLac sens	MazF activator	Mtb UGM inh	GFP chromo cs
CC1=NN(Cc2ccccc2)C(=O)C1	x	89*	-203	0	10	-1	7.6*
COc1ccc(NC(=O)N(C)C[C@H]2Oc3ncc(C#C[C@H](C)O)cc3C(=O)N([C@@H](C)CO)C[C@@H]2C)cc1	0	x	x	x	x	x	x
CS(=O)(=O)c1ccc(C(=O)OCc2nnc(-c3ccc(Cl)cc3)o2)cc1[N+](=O)[O-]	x	67*	-10	-2	-1	-3	6.8*
CC(=O)N(C)C[C@H]1Oc2ncc(/C=C/c3ccccc3)cc2C(=O)N([C@H](C)CO)C[C@H]1C	0	x	x	x	x	x	x
[O-][n+]1ccccc1/C=C/c1ccccc1	1	4	2	-8	3	4	x
O=C1C(Cl)=C(N2CCOCC2)C(=O)N1c1cccc(Cl)c1	x	84*	-11	98	-6	1	2.8*
C/C=C/c1cnc2c(c1)C(=O)N([C@H](C)CO)C[C@@H](C)[C@H](CN(C)Cc1ccncc1)O2	0	x	x	x	x	x	x
Cc1cc(C)cc(Oc2coc3cc(OC(=O)c4cccs4)ccc3c2=O)c1	x	34*	-20	7	-3	0	>38
COCc1cn(CC[C@@H]2CC[C@H](NC(=O)Nc3ccc(Cl)cc3)[C@H](CO)O2)nn1	0	x	x	x	x	x	x
CO[C@H]1CN(C)C(=O)c2ccc(NC(=O)c3ccccc3F)cc2OC[C@H](C)NC[C@@H]1C	-11	x	x	x	x	x	x
COC(=O)C(C(C)=O)C1=C/C(=N\S(=O)(=O)c2ccc(C)cc2)c2ccccc2C1=O (configuration not stated)	x	18	-17	0	8	2	x
O=[N+]([O-])c1cc(-c2ccc(C(=S)N3CCOCC3)o2)ccc1Cl	-1	31*	9	2	4	2	18*
O=C(CCl)NC(=O)NC12CC3CC(CC(C3)C1)C2	-1	59*	-8	100	-6	-3	29*
O=S(=O)(Nc1c(O)ccc2ccccc12)c1ccccc1	-10	93*	-8	10	-2	3	2.2*
CCn1c(-c2ccccc2)c(C(=O)CCl)c2ccccc21	1	40*	4	99	-1	2	1.6*
COC(=O)c1cccc(-c2ccc(C(c3c(C)[nH][nH]c3=O)c3c(C)[nH][nH]c3=O)o2)c1	-8	100*	-79	-1	-3	-1	0.54*
CCOc1ccc(-c2nc3ccccc3c(=O)o2)cc1	5	2	-2	93	-16	-1	x
CCOc1cc(C2C(C#N)=C(N)Oc3n[nH]c(-c4ccccc4)c32)ccc1O (configuration not stated)	x	83*	-7	-3	27	-1	6.4*
CCCCN(C(=O)c1cccc2c(=O)c(C)c(-c3ccccc3)oc12)c1ccccc1	1	33*	x	x	4	x	>38
Clc1ccc(-n2nnnc2Sc2ncnc3sccc23)cc1	x	39*	-10	100	2	0	10*
COc1cccc(CN(C)C[C@@H]2OCc3cn(nn3)CCCC(=O)N([C@H](C)CO)C[C@H]2C)c1	0	x	x	x	x	x	x
CCCN1[C@@H]2c3ccc(C4=CCCC4)c(=O)n3C[C@H]1[C@H](CO)[C@H]2C(=O)N(C)C	0	x	x	x	x	x	x
CC1=NN(c2ccc(Cl)c(C(=O)O)c2)C(=O)/C1=C\c1ccc(-c2ccc(C(=O)O)cc2)o1	0	36*	x	x	-4	x	0.81*
C#CCOC(=O)c1ccccc1C(=O)n1nnc2ccccc21	x	51*	-2	31	-10	1	35*
O=S(=O)(Nc1cccc2ccccc12)c1ccccc1	6	0	4	-1	-5	x	x
CO[C@H]1CN(C)C(=O)c2ccc(NC(=O)c3ccc(F)cc3)cc2OC[C@@H](C)N(C(=O)c2ccc(F)cc2)C[C@H]1C	-3	x	x	x	x	x	x
